15 sequences from paper PMC3218832 can be followed below.

Targets include RELARELA (p65 homodimer) (Homo sapiens, UniProt Q04206 1-307); p50p50 homodimer (Homo sapiens, UniProt P19838 7-356); RELB subunit;p50 subunit (Homo sapiens;Homo sapiens, UniProt Q01201;P19838 120-401;7-356).
Common to all, as to assay: protein binding microarray; high values mean tight binding
Holding throughout (details): dsDNA, one strand shown

The target of a further assay is T1, p52p52 homodimer (Homo sapiens, UniProt Q00653 4-332).
T1 sequence: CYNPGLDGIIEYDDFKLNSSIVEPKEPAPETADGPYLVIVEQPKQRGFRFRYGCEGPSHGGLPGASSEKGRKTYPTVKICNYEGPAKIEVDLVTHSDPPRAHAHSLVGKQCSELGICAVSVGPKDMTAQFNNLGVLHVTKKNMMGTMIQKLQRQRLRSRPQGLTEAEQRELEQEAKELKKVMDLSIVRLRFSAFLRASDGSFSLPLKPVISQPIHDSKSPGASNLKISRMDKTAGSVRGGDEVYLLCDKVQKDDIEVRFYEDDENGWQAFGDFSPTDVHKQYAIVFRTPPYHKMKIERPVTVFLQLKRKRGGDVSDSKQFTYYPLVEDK

Assay [1] concerns the target RELA (p65) subunit of heterodimer;p50 subunit (Homo sapiens;Homo sapiens, UniProt Q04206;P19838 1-307;7-356).
In assay [2] the target is RELA (p65) subunit of heterodimer;p52 subunit (Homo sapiens;Homo sapiens, UniProt Q04206;Q00653 1-307;4-332).
For another assay, the target named is T2, RELB subunit;p52 subunit (Homo sapiens;Homo sapiens, UniProt Q01201;Q00653 120-401;4-332).
T2 sequence 1: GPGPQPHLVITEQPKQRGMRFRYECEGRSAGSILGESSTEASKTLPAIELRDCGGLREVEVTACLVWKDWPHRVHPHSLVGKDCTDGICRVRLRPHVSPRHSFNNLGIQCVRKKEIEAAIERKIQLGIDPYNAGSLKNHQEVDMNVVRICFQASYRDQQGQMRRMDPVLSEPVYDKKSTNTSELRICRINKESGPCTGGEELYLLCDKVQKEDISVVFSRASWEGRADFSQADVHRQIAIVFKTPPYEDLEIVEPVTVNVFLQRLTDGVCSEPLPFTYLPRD
T2 sequence 2: T1 sequence

In assay [3] the target is C-Rel subunit;p50 subunit (Homo sapiens;Homo sapiens, UniProt Q04864;P19838 1-285;7-356).
In assay [4] the target is T3, C-Rel subunit;p52 subunit (Homo sapiens;Homo sapiens, UniProt Q04864;Q00653 1-285;4-332).
T3 sequence 1: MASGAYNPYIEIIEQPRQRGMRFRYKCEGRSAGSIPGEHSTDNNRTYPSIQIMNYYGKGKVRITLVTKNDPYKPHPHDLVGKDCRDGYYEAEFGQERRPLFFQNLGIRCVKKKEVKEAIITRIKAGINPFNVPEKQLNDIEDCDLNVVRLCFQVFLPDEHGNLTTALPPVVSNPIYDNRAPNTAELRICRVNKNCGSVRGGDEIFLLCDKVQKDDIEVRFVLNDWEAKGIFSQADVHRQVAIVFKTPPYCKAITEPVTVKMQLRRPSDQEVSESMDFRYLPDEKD
T3 sequence 2: T1 sequence

Chain of RELARELA (p65 homodimer) (Q04206 1-307): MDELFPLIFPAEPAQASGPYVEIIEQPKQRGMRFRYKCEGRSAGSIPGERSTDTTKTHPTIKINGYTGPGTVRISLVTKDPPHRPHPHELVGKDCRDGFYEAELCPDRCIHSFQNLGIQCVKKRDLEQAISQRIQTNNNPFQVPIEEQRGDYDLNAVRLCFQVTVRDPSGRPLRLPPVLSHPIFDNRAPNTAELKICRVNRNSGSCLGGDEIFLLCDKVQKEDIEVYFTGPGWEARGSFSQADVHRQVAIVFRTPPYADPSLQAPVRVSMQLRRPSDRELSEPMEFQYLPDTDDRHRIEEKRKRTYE
Chain of RELA (p65) subunit of heterodimer;p50 subunit (Q04206 1-307, chain 1 of 2): as the sequence (Q04206 1-307) above
Chain of RELA (p65) subunit of heterodimer;p50 subunit (P19838 7-356, chain 2 of 2): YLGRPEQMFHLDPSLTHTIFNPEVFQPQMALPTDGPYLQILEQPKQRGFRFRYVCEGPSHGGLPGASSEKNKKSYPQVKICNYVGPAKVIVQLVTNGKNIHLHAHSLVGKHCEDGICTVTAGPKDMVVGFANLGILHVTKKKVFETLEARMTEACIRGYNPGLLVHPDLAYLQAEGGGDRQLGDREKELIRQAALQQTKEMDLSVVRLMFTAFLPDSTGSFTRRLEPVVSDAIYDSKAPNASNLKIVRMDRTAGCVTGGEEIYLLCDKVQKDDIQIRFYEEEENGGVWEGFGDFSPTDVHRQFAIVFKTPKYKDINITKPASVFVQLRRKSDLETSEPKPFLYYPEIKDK
Chain of p50p50 homodimer (P19838 7-356): as the sequence (P19838 7-356, chain 2 of 2) above

For GAGAGACTCCT, the binding signal with RELARELA (p65 homodimer) is -0.455 z-score; in the assay with p50p50 homodimer it was -2.14 z-score; in the assay with p52p52 homodimer, -0.793 z-score; in [1] it was -1.01 z-score; in assay [2], -1.21 z-score; in the assay with RELB subunit;p50 subunit it was -1.19 z-score. For the same sequence, the results for the binding signal (with RELB subunit;p52 subunit; in assay [3]; in [4]) were -1.24 z-score, -1.58 z-score and -1.02 z-score, respectively.
Regarding AAGGTCACCCT, the binding signal in the assay with RELARELA (p65 homodimer) was -0.86 z-score; in the assay with p50p50 homodimer, -1.49 z-score; in the assay with p52p52 homodimer it was -0.495 z-score; in assay [1] it was -0.903 z-score; in assay [2], -0.928 z-score; in the assay with RELB subunit;p50 subunit, -0.645 z-score. Moreover, the values for the binding signal (with RELB subunit;p52 subunit; in assay [3]; in assay [4]) were -0.697 z-score, -1.21 z-score and -0.77 z-score, respectively.
On to AGGATCACCCT, for which the binding signal was -0.477 z-score in the assay with RELARELA (p65 homodimer); -0.136 z-score with p50p50 homodimer; -0.277 z-score with p52p52 homodimer; -0.316 z-score in assay [1]; -0.525 z-score in [2]; -0.14 z-score with RELB subunit;p50 subunit. Further, the figures for the binding signal (in the assay with RELB subunit;p52 subunit; in assay [3]; in assay [4]) were -0.242 z-score, -0.558 z-score and -0.421 z-score, respectively.
With AGAAGCTCCCT, the binding signal with RELARELA (p65 homodimer) is -0.425 z-score; with p50p50 homodimer it was 0.158 z-score; with p52p52 homodimer it was -0.322 z-score; in assay [1], -0.103 z-score; in [2], -0.284 z-score; in the assay with RELB subunit;p50 subunit, -0.0298 z-score. Besides, the values for the binding signal (with RELB subunit;p52 subunit; in assay [3]; in assay [4]) were -0.239 z-score, -0.54 z-score and -0.52 z-score, respectively.
As to CGGGACCCCCT, the binding signal in the assay with RELARELA (p65 homodimer) was -0.322 z-score; with p50p50 homodimer, 1.2 z-score; in the assay with p52p52 homodimer, 0.855 z-score; in [1] it was 1.01 z-score; in assay [2] it was 0.923 z-score; in the assay with RELB subunit;p50 subunit, 1.13 z-score. Besides, the binding signal in the assay with RELB subunit;p52 subunit worked out at 1.36 z-score; in [3] it was 0.895 z-score; in assay [4], 0.632 z-score.
For CGGAAGCTCCT, the binding signal was -0.12 z-score with RELARELA (p65 homodimer); -1.95 z-score in the assay with p50p50 homodimer; -0.752 z-score in the assay with p52p52 homodimer; -1.05 z-score in assay [1]; -1.08 z-score in assay [2]; -1.17 z-score with RELB subunit;p50 subunit. The binding signal with RELB subunit;p52 subunit is -1.2 z-score; in assay [3], -1.46 z-score; in assay [4] it was -0.785 z-score.
Take CGAGTAACCCC: the binding signal with RELARELA (p65 homodimer) was -0.498 z-score; with p50p50 homodimer it was -0.0762 z-score; with p52p52 homodimer, -0.149 z-score; in assay [1], -0.232 z-score; in [2], -0.211 z-score; in the assay with RELB subunit;p50 subunit, -0.188 z-score. In addition, the figures for the binding signal (with RELB subunit;p52 subunit; in [3]; in assay [4]) were 0.213 z-score, -0.0464 z-score and -0.115 z-score, respectively.
On to AAATGACCCCT, for which the binding signal in the assay with RELARELA (p65 homodimer) is -0.474 z-score; with p50p50 homodimer, 0.593 z-score; in the assay with p52p52 homodimer it was 0.182 z-score; in [1], 0.135 z-score; in assay [2] it was 0.303 z-score; with RELB subunit;p50 subunit it was 0.241 z-score. The binding signal with RELB subunit;p52 subunit is 0.325 z-score; in assay [3] it was -0.224 z-score; in [4], 0.165 z-score.
With GAAAATATCCT, the binding signal with RELARELA (p65 homodimer) was -0.0981 z-score; in the assay with p50p50 homodimer, -1.17 z-score; with p52p52 homodimer it was -0.53 z-score; in assay [1], -0.742 z-score; in [2] it was -0.608 z-score; in the assay with RELB subunit;p50 subunit, -1.05 z-score. Besides, the binding signal with RELB subunit;p52 subunit is -0.797 z-score; in assay [3] it was -0.995 z-score; in [4], -0.675 z-score.
Turning to AAGTTATCCCC, the binding signal was 0.516 z-score with RELARELA (p65 homodimer); 1.08 z-score with p50p50 homodimer; 0.864 z-score in the assay with p52p52 homodimer; 0.995 z-score in assay [1]; 0.69 z-score in assay [2]; 1.26 z-score with RELB subunit;p50 subunit. Also, the binding signal worked out at 1.11 z-score with RELB subunit;p52 subunit, 1.16 z-score in [3] and 0.506 z-score in [4].
In the case of CAGAAAATCCC, the binding signal amounted to 1.82 z-score in the assay with RELARELA (p65 homodimer); 0.978 z-score with p50p50 homodimer; 1.18 z-score in the assay with p52p52 homodimer; 0.992 z-score in [1]; 1.13 z-score in assay [2]; 0.966 z-score with RELB subunit;p50 subunit. Besides, the values for the binding signal (in the assay with RELB subunit;p52 subunit; in assay [3]; in assay [4]) were 1.04 z-score, 0.902 z-score and 1.19 z-score, respectively.
Regarding CGAGGCACCCT, the binding signal was -1.09 z-score with RELARELA (p65 homodimer); -1.16 z-score with p50p50 homodimer; -0.572 z-score with p52p52 homodimer; -1.04 z-score in assay [1]; -0.854 z-score in [2]; -0.726 z-score with RELB subunit;p50 subunit. For the same sequence, the figures for the binding signal (with RELB subunit;p52 subunit; in assay [3]; in [4]) were -0.72 z-score, -0.919 z-score and -1.01 z-score, respectively.
In the case of AAATACACCCC, the binding signal with RELARELA (p65 homodimer) is -0.0111 z-score; with p50p50 homodimer, 0.252 z-score; with p52p52 homodimer, 0.0531 z-score; in assay [1], 0.224 z-score; in [2], 0.204 z-score; with RELB subunit;p50 subunit, 0.209 z-score. In addition, the binding signal in the assay with RELB subunit;p52 subunit is 0.566 z-score; in assay [3] it was 0.342 z-score; in [4], 0.187 z-score.
On to AGATACATCCC, for which the binding signal was -0.0343 z-score with RELARELA (p65 homodimer); -0.79 z-score with p50p50 homodimer; -0.47 z-score with p52p52 homodimer; -0.557 z-score in assay [1]; -0.673 z-score in assay [2]; -0.73 z-score with RELB subunit;p50 subunit. For the same sequence, the binding signal was -0.746 z-score in the assay with RELB subunit;p52 subunit, -0.981 z-score in assay [3] and -0.677 z-score in [4].
Turning to CAGTACCCCCC, the binding signal is -0.045 z-score in the assay with RELARELA (p65 homodimer); 1.15 z-score in the assay with p50p50 homodimer; 0.733 z-score in the assay with p52p52 homodimer; 0.954 z-score in assay [1]; 0.96 z-score in assay [2]; 0.927 z-score in the assay with RELB subunit;p50 subunit. The binding signal with RELB subunit;p52 subunit is 1.16 z-score; in assay [3], 0.886 z-score; in [4], 0.823 z-score.
